In the library only some 0.24% were active in any assay of this set; here they are far more common.
BRCT PPI green = inhibitors of human BRCA1 BRCT-phosphoprotein interaction (green fluorophore); BRCA1 BRCT-phosphopeptide binding, green fluorescence polarization; P38398; actives 0.05% (n = 75,000); Potency, µM (series often up to 76.9 µM), usual class: inhibitors
Target sequence (P38398 whole entry, looked up): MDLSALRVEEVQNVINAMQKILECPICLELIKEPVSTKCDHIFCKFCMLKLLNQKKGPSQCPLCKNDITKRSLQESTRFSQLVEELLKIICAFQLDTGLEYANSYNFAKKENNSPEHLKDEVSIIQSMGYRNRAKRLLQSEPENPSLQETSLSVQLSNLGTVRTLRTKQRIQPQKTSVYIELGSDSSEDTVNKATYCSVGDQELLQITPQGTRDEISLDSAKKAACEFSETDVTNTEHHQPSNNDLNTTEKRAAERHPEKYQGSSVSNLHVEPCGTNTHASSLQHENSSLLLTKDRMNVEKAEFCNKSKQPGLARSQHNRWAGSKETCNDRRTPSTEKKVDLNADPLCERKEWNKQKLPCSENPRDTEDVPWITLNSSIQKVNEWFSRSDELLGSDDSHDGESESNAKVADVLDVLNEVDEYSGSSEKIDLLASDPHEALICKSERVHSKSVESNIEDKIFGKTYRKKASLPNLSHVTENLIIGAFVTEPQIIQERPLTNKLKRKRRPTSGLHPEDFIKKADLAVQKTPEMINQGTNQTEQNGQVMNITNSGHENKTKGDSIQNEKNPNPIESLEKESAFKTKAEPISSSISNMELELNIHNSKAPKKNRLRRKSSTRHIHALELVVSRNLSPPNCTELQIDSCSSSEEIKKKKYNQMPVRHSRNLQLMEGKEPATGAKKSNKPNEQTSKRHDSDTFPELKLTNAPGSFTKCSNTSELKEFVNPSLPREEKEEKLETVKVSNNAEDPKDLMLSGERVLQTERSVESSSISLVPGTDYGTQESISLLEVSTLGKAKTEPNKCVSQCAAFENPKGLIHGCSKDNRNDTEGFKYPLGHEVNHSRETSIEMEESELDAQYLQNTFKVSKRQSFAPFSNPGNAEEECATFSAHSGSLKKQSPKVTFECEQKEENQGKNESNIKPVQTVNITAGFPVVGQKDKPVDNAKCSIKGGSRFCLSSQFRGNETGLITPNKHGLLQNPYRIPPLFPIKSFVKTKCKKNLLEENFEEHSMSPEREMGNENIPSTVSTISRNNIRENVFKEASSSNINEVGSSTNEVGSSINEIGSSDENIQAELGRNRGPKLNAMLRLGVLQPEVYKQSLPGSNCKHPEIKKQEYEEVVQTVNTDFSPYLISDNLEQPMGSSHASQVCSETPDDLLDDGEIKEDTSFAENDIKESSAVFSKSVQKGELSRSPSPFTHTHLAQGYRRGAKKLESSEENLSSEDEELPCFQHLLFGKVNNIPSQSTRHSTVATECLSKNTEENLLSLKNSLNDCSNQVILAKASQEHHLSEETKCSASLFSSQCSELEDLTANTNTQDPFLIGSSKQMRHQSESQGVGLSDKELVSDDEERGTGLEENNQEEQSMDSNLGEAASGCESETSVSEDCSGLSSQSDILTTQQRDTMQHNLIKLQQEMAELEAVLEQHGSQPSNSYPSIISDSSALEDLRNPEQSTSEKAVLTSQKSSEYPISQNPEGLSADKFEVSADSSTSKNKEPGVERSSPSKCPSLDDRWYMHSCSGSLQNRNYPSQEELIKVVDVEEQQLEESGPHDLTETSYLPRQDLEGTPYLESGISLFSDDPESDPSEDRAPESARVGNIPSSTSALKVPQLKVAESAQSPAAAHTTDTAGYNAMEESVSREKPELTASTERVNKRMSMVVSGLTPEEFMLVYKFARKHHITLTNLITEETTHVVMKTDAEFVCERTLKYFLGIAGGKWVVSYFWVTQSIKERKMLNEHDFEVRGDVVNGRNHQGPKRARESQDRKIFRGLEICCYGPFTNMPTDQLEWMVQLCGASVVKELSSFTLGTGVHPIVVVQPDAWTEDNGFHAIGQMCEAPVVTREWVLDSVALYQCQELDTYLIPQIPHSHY
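Fluorescence polarization: His-tagged BRCT (~35 kDa BRCA1 C-terminus, 250 nM) bound to 100 nM fluorescein-labeled phosphorylated 10-aa BACH1 peptide, pH 7.3 phosphate buffer with DTT and Tween 20. Compounds incubated 12 min at room temperature; inhibition read as lowered polarization.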
BRCT PPI red = inhibitors of human BRCA1 BRCT-phosphoprotein interaction (red fluorophore); actives 0.03% (n = 75,000); Potency, µM (highest dose often 76.9 µM), hits mostly inhibitors; BRCT-phosphopeptide binding, red fluorescence polarization
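Rhodamine-labelled pBACH1 10-mer (100 nM) bound to BRCT domain (100 nM) at pH 7.3; compounds incubated 12 min room temperature, polarization read. Free peptide defines full inhibition; unlabelled decapeptide titrated as control.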
DNA Pol III inh = blocks replication by bacterial DNA polymerase III holoenzyme; AID 603; Potency, µM (top dose mostly 57.1 µM); actives 0.25% (n = 71,000); reconstituted DNA polymerase III holoenzyme replication, biochemical
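Reconstituted *E. coli* holoenzyme (0.35 nM Pol III, 1 nM beta, 154 nM SSB, 2 nM primase) was preincubated with compound for 15 min at RT. Synthesis on 1.4 nM ssM13Gori ran 35 min, then was stopped with PicoGreen/EDTA and read as dsDNA fluorescence.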
YjeE inh = displaces an ADP probe from E. coli YjeE (TsaE) | P0AF67 | purified YjeE enzyme, qHTS inhibition assay | Potency, µM | actives 0.05% (n = 71,000) | AID 605
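Fluorescence polarization of a BODIPY Texas Red–ADP probe (2 uM) bound to purified YjeE (10 uM) was read after 15 min room-temperature incubation with compounds. Loss of polarization marks inhibitors; ADP serves as titrated control.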
Hits are given with their value; – = inactive; ? = inconclusive; · = no result given; ! = a repeat was not active; [ ] = dose if it differs, or a comment. Calls come from the whole dose curve; as a rule, active = well fitted curve in the direction sought with a large enough effect; inconclusive = small, poorly fitted or top-dose-only effect, or another doubt; inactive = no such curve, though single readings can be large; an effect the other way counts as inactive or inconclusive.

SMILES	BRCT PPI green	BRCT PPI red	DNA Pol III inh	YjeE inh
COc1c(O)cccc1O	–[3.08 µM]	–	·	·
Oc1cccc(O)c1O	–	–	7.9µM	–
Cn1c(-c2nc(-c3ccccc3)cs2)nc2ccccc21	40µM	–	·	·
Cn1c(O)c(N=N/C(=N/c2ccccn2)c2ccccn2)c2cc(Br)ccc21	–	–	·	·
C[C@@](N)(Cc1ccc(O)c(O)c1)C(=O)O	–[3.08 µM]	–	13µM!	–
N[C@@H](Cc1cc(-c2ccc(Cl)cc2Cl)cc(CP(=O)(O)O)c1O)C(=O)O	–	–	32µM	–
S=C(S)NCCN1CCNCC1	–[15.4 µM]	–[15.4 µM]	–[11.4 µM]	–
COc1cccc(OC)c1-c1nn2c(-c3cc(-c4ccccc4)n[nH]3)nnc2s1	–	–	13µM	?
O=c1nc2s/c(=C\c3ccco3)c(=O)n2nc1Cc1ccc(F)cc1	–	–	16µM	–
N[C@@H](Cc1c[nH]c2ccc(O)cc12)C(=O)O	–	–	–	–
Cn1cccc1C(=O)N1CCC[C@@]2(CCN(c3ccccn3)C2)C1	–	–	–	–
c1ccc(-c2csc(-c3nc4ccccc4[nH]3)n2)cc1	?	–	·	·
N#CC(=NCCO)C1=C(O)c2ccccc2C1=O	–[15.4 µM]	–[15.4 µM]	–[11.4 µM]	–
CCCn1c(-c2ccc(F)cc2)nc2c(NCCN(C)C)nc(C)nc21	–	–	–	–
Cc1c2oc3c(C)ccc(C(=O)N[C@@H]4C(=O)N[C@@H](C(C)C)C(=O)N5CCC[C@@H]5C(=O)N(C)CC(=O)N(C)[C@@H](C(C)C)C(=O)O[C@H]4C)c3nc-2c(C(=O)N[C@@H]2C(=O)N[C@@H](C(C)C)C(=O)N3CCC[C@@H]3C(=O)N(C)CC(=O)N(C)[C@@H](C(C)C)C(=O)O[C@H]2C)c(N)c1=O	–	–	0.13µM	–
CCCCCCCC/C=C/CCCCCCCCOP(=O)([O-])OCC[N+](C)(C)C	–[3.08 µM]	–	·	·
O=C1C(SCCO)=C(SCCO)C(=O)c2ccccc21	–	–	32µM!	–
NC(N)=Nc1nc(CSCC/C(N)=N\S(N)(=O)=O)cs1	–[3.08 µM]	–	·	·
